# Screening data: PubChem BioAssay, Broad Institute
# Not all results are given here.
# aSyn UTR act: Activators via SNCA 5'UTR binding, MLPCN. alpha-synuclein 5'UTR reporter, activators screen. activity score, % (tested at 7.5 µM), hits read low. 7.1% of 300,000 active; in the data active = activity score below about -60%
# A number is an active result; n = inactive.
SMILES,aSyn UTR act
C=C(C(=O)c1ccccc1)C(C)C(=C)C(=O)c1ccccc1,-149
O=C(Nc1cccs1)Nc1ccccc1Br,-89.4
CC(C)(C)C(=O)N/C(N)=N/c1nc2ccccc2o1,-63
O=C(N=Nc1c(O)[nH]c2ccccc12)c1ccco1,-170
Fc1ccc(N/N=C/c2cccnc2)c(F)c1,-114.1
COc1cc(/C=N/N=C2/NC(=O)C(CC(=O)O)S2)ccc1OCc1cccc(Cl)c1 (stereo unspecified),-185
O=C(CS(=O)(=O)c1c[nH]c2ccccc12)Nc1ccc2c(c1)OCCO2,-85
COc1cccc(C(=O)N/N=C(/c2ccccc2)c2ccccn2)c1,n
O=C(COC(=O)c1ccccc1Cl)NCCC1=CCCCC1,-79
Cc1c(C(=O)Nc2ccccn2)sc2nc3n(c(=O)c12)CCC3,-86
Oc1ccc(-c2cn3ccccc3n2)cc1O,-124
O=C(NCCO)c1ccc2c3n(nc2c1)-c1ccc(Cl)cc1CO3,-158.5
O=C(COc1ccc(Cl)cc1)Nc1cccc(-c2ccc(N3CCOCC3)nn2)c1,-71
O=[N+]([O-])c1ccc(-c2cn3c(n2)CCC3)cc1,-128.5
COc1ccc(N2C(=O)c3ccccc3NC23CCCCC3)cc1,-76
COc1cccc(C(=O)NC(=S)Nc2cccnc2)c1,-152.9
NS(=O)(=O)c1ccc(NC(=O)Nc2ccc3c(c2)OCO3)cc1,-118
O=C(NC1CCCC1)c1cc2c(ccc3ccccc32)o1,-202
CCOc1ccc2nc(NC(=S)N(C)C)sc2c1,-82
COc1ccc(/C=C2\SC(=N)N(c3nccs3)C2=O)cc1OC,n
COc1ccccc1N=C1NC(=O)/C(=C/c2ccc(N(C)C)cc2)S1,-194
COc1ccc2oc(=N)c(C(=O)Nc3ccc(C)cc3)cc2c1,-101.4
CCOC(=O)c1ccc(-c2nnc(-c3ccc(Cl)cc3Cl)o2)cc1,-207
N#Cc1cc2c(nc1SCc1ccncc1)CCC2,-95
Cc1ccc(C(=O)c2cc3ccccc3o2)cc1C,-68
SMILES,aSyn UTR act
COCCNC(=O)/C(C#N)=C/c1cc(C)n(C2CCCCC2)c1C,-101
COc1cc(/C=N/Nc2nc(Nc3ccccc3)nc(-n3nc(C)cc3C)n2)cc(OC)c1OC,-68
Oc1ccccc1C(Nc1nccs1)c1ccc2cccnc2c1O (stereo unspecified),n
CC(C)(C)c1ccc(OCc2ccc(C(=O)Nc3cccnc3)o2)cc1,-170
CC(C)(C)N=C1NN=C(c2ccc(Cl)cc2)CS1,-108
COC(=O)c1c(-c2ccc(Br)cc2)noc1N,-65
COc1cc(C=O)ccc1OS(=O)(=O)c1ccccc1[N+](=O)[O-],-119
CN(C)CCCN(C(=O)c1sc2ccccc2c1Cl)c1nc2ccc(F)cc2s1,-99
Clc1c(CSc2nc3ccccc3o2)nc2ccccn12,-117.0
S=C(NCCc1ccccc1)NN=C1CCCCCC1,-159.2
COc1ccccc1CNc1ccc(Br)cn1,-113
CN(C)CCCN(C(=O)c1ccc2c(c1)CCCC2)c1nc2ccc(F)cc2s1,-157
CCc1cc2c(SCC(=O)c3ccccc3)ncnc2s1,-122.3
COc1ccc(/C=C/C(=O)Nc2cc(C)on2)cc1,-216
Cc1cccc(NC(=O)c2cc(=O)c3ccccc3o2)n1,-132.4
CSc1ccc(C2NN=C(c3ccccc3)S2)cc1 (stereo unspecified),n
Cc1ccc(C(=O)CCC(=O)Nc2ncccc2O)cc1,-70
CC(=O)c1cccc(NS(=O)(=O)c2ccc3c(c2)N(C(C)=O)CCO3)c1,-69.7
O=C(NCCc1ccccc1)C(=O)Nc1nccs1,-83.9
O=C(COc1ccccc1Cl)Nc1ccc2c(c1)OCO2,-145.4
CC(C)c1ccc(NC(=O)C2=NNC(=O)CC2)cc1,-143.2
Cn1c(C(=O)N2CCc3ccccc3C2)cc2oc3ccccc3c21,-137
O=C(N/N=C/c1ccc2ccccc2c1)c1ccc(COc2ccc3c(c2)CCC3)o1,-72
O=C(CCc1nnc(-c2ccc(-c3ccccc3)cc2)o1)NCCc1ccccn1,n
COc1ccc(C)cc1N=Nc1ccc(O)c2ncccc12,n
SMILES,aSyn UTR act
Cc1cc(NC(=O)c2ccc(Cl)cc2Cl)no1,-185
O=C1/C(=C/c2ccccc2)Oc2cc(OC(=O)N3CCOCC3)ccc21,-110
CCOC(=O)C(NC(=O)CCl)(Nc1sc(C)c(CC)c1C#N)C(F)(F)F (stereo unspecified),-75
CSc1cccc(NC(=S)Nc2cc(C)ccc2C)c1,-139
COc1ccccc1NC(=O)c1nc(S(=O)(=O)Cc2ccccc2)ncc1Cl,n
O=C(Cn1nc(C(=O)O)c2ccccc2c1=O)Nc1nc(-c2ccccc2)cs1,-71
CS(=O)(=O)c1nc(-c2ccc(F)cc2)cc(C(F)(F)F)n1,-125.8
FC(F)Sc1ccc(Nc2ncnc3nc[nH]c23)cc1,-73.3
CC(=O)Nc1nc(NC(=O)/C=C/c2ccccc2)n(-c2ccccc2)n1,n
O=C(/C=C/c1c(F)cccc1Cl)c1ccc(O)cc1,-115
COc1ccc2[nH]c(C(=O)Nc3ccc(C)c(F)c3)cc2c1,-115
CCCNS(=O)(=O)c1cccc(C(=O)OCc2cc(=O)oc3cc(OC)ccc23)c1,-97
O=C(N/N=C/c1cc([N+](=O)[O-])ccc1O)c1ccc(COc2ccc3c(c2)CCC3)o1,n
Cn1ncc([N+](=O)[O-])c1C(=O)Nc1ccc(-c2nc3ccccc3o2)cc1,-129.5
Nn1c(SCC(=O)Nc2ccc(F)cc2F)nnc1-c1cccnc1,-89
COc1ccc(-c2cc(C(=O)Nc3cccc(C(C)=O)c3)no2)cc1,-76
CCN1CCN(c2c(Cl)cccc2NC(=O)c2ccc([N+](=O)[O-])o2)CC1,n
Cc1ccnc(NC(=O)Nc2ccc(F)cc2)c1,-86
CCC(=O)Nc1cccc(NC(=S)NC(=O)c2ccccc2)c1,-183
COc1cc(Cl)ccc1OCc1cc(C(=O)N2CCCC(OC)C2)no1 (stereo unspecified),-147.5
O=C(NC(c1cccnc1)C(F)(F)F)c1cc(COc2ccc3c(c2)CCCC3)on1 (stereo unspecified),-104
O=Cc1cc(N=Nc2ccccc2Cl)ccc1O,-111.5
CS/C(N)=N/N=C/c1c(O)ccc2ccccc12,-175
c1ccc(-c2nnc(-c3ccccn3)s2)nc1,n
O=C(N/N=C/c1ccsc1)c1ccc2ccccc2n1,-97
SMILES,aSyn UTR act
CCC(=O)Nc1cccc(NC(=S)NC(=O)c2cc3ccccc3o2)c1,-133
S=C(NCc1ccccn1)Nc1ccccc1Cl,-115.3
Cc1sc(NC(=O)c2ccc(Cl)s2)c(C(N)=O)c1C,-284
CC(=O)N1N=C(c2ccc(C)cc2)OC1c1ccc(Br)cc1 (stereo unspecified),-174
CCOC(=O)c1ccc(NC(=O)c2nn(C)cc2Br)cc1,-204
COc1ccccc1NC(=O)Nc1nnc(C(C)C)s1,-81
COc1cc2[nH]c(C(=O)N3CCc4ccccc43)cc2c(OC)c1OC,-93
Cc1ccc(C(=O)c2sc3nc4c(cc3c2N)CCC4)cc1,-132
Cc1cccc2sc(N(CCCN(C)C)C(=O)CCc3ccccc3)nc12,n
O=C(OCc1nnc(-c2ccccc2)o1)c1ccc2c(c1)OCCO2,-62
Nc1nc(N)c2sc3nc4c(cc3c2n1)CCC4,-107
Cc1ccc(Cn2ccc(=O)c(Cc3c(Cl)cccc3Cl)c2C)cc1,n
COCc1c(C(=O)Nc2nc(C)cs2)oc2ccccc12,-88
O=C(Nc1nc2ccc(F)cc2s1)C1=NN(c2ccccc2)C(=O)CC1,-97
CC(=O)c1ccc(Nc2nc(-c3cccnc3)cs2)cc1,-130
O=C(CNc1ccc(Br)cc1)c1ccc(Br)s1,-68
Cc1ccc(OCCCn2c(=O)sc3ccccc32)cc1,-65
Cc1ccc2nc(NC(=O)c3ccc(Br)o3)sc2c1,-82
